Screening results: PubChem, National Center for Advancing Translational Sciences (NCATS)
Sampled rows, rich in hits. Any-hit rate of the full collection: about 13%.
Pf growth 96h: P. falciparum growth inhibition at 96 hour, primary screen for plastid delayed-death inhibitors. 320,000 tested, 6.9% active. P. falciparum luciferase reporter growth, 96 h. Potency, µM (titrated, usually from 28.7 µM), inactives show at the highest dose activity change, negative = inhibition, actives largely listed as inhibitors. AID 504834; note: potency is the fitted concentration of half-maximal effect
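Readout is luminescence from an integrated firefly luciferase in P. falciparum. Red cells, 2% hematocrit and 0.05% parasitemia final, were cultured with compound through two parasite generations (96 hours) at 37 C, 5% CO2.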
HCMV inh: inhibitors of human cytomegalovirus | HFF cells, HCMV-luciferase reporter, 72 h; active compounds read low | activity change, negative = inhibition, % at 57.5 µM | 410,000 tested, 4.5% active | AID 1259415; in the data active = activity change below about -60%; inconclusive = no clear call, values can overlap the other calls; inactive = above about -39%
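Human foreskin fibroblasts infected with luciferase-reporter HCMV at MOI 1 PFU/cell, compounds at two doses. Luciferase measured 72 h post infection; normalized to buffer-only basal and Salinomycin (10uM) controls.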
Pf growth 48h: inhibits P. falciparum growth in the first generation, 48 h | 310,000 tested, 5.9% active | Potency, µM (series often up to 28.7 µM), for inactives: at the highest dose activity change, negative = inhibition, actives largely listed as inhibitors | P. falciparum luciferase growth in erythrocytes, 48 h; note: potency is the fitted concentration of half-maximal effect
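Firefly luciferase activity from engineered P. falciparum reports growth; inhibitors lower the luminescent signal. Cultures contained 2% hematocrit erythrocytes at 0.1% final parasitemia.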
HCV inh: inhibitors of hepatitis C virus infection | Huh7.5.1 HCVcc-Cre infection, luciferase reporter, 44 h | Potency, µM (doses to about 41.8 µM), for inactives: at the highest dose activity change, negative = inhibition, usual class: inhibitors | 340,000 tested, 3.4% active; note: potency is the fitted concentration of half-maximal effect
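Infectious HCV cell culture screen: compound-treated cells (1,000/well, pre-plated 4 h) are infected with HCVcc-Cre at roughly 0.5 moi and grown 44 h. Infection is quantified by luciferase signal after 15 min substrate incubation at room temperature.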
Active calls of the source: *; i = inactive; ? = inconclusive; · = not tested or not shown; [ ] = another dose, or the depositor's remark. Unless noted, calls come from the whole dose curve; as a rule, active = well fitted inhibition curve with a large enough effect; inconclusive = small, poorly fitted or top-dose-only effect, or another doubt; inactive = no such curve, though single readings can be large or run the other way. % is set by controls: 0 for no effect and ±100 for the full control effect.

SMILES	Pf growth 96h	HCMV inh	Pf growth 48h	HCV inh
COC(=O)[C@]1(C#N)[C@H](C)C(=O)N(C(C)C)[C@@H]1c1ccc(OC)cc1	·	5	·	·
CCc1nc2ccccc2nc1N1CCN(S(=O)(=O)c2c(C)cc(Cl)cc2C)CC1	-6%	-25	-11%	-16%
COc1ccccc1CNC(=O)C1CCN(S(=O)(=O)c2c(C)noc2/C=C/c2c(C)cc(C)cc2C)CC1	·	-24	·	·
Cc1cc(C)cc(NC(=O)c2cnn(-c3ccccc3)c2C2CCNCC2)c1	?	-86*	?	-1%
Cc1onc(-c2ccccc2Cl)c1C(=O)OCN1C(=O)c2ccccc2C1=O	13µM*	-3	12%	6%
Cn1cc(C(=O)[C@@H]2CCc3[nH]cnc3C2)c2ccccc21	-17%	·	-7%	·
COc1ccccc1OCCCOc1ccc([N+](=O)[O-])cc1Cl	87%	-15	55%	22µM*
Cc1cc(C)nc(N/N=C/C(Cl)=C/c2ccccc2)n1	3.7µM*	-7	·	?
Cc1ccc(-c2nnc(SCC(=O)N(C)C)nc2-c2ccc(C)cc2)cc1	?	-60*	?	-13%
Cc1cc(C)c(NC(=O)CSc2ncc(S(=O)(=O)c3ccc(C(C)(C)C)cc3)c(=O)[nH]2)c(C)c1	·	20	·	·
CC(=O)Nc1ccc(NC(=O)c2cccc(S(=O)(=O)N(C)C3CCCCC3)c2)cc1	?	0	7.4µM*	?
O=C1[C@H]2CCCC[C@H]2C(=O)N1CCCCN1CCN(c2nsc3ccccc23)CC1	12µM*	-61*	?	-28%
CCc1cc(CC)c(/C=N/NC(N)=O)c(CC)c1	-1%	-24	-8%	11µM*
CN(Cc1ccccc1)C(=O)Cn1ncc2c3ccccc3n(Cc3cccc(Cl)c3)c2c1=O	·	-12	·	·
CCOC(=O)c1sc(NC(=O)c2cc(-c3ccccc3C)nc3ccccc23)c(C#N)c1C	?	-105*	·	7.1µM*
CCOC(=O)C1=C(C)NC(C)=C(C(=O)OCCNC(=O)c2cccnc2)C1c1cccc([N+](=O)[O-])c1 (configuration not stated)	9.3µM*	·	?	-6%
C/C(=N\NC(=O)c1ccc(F)cc1)c1cccc(NC(=O)c2cccc(F)c2)c1	-17%	-14	?	?
COc1ccc(CNS(=O)(=O)c2ccc(C3CNC(=O)C3)cc2)cc1 (configuration not stated)	-1%	35	1%	3.2µM*
CC(=O)Nc1ccc(S(=O)(=O)N2CCN=C2SCc2cccnc2)cc1	14%	?	?	-11%
Cc1nnc(N2CCCC(C(=O)Nc3cc(F)ccc3F)C2)c2nn(-c3ccccc3)c(C)c12 (configuration not stated)	?	-21	?	11µM*
COc1cc(Cn2c3ccc(NC(=O)CC(C)C(F)(F)F)cc3c(=O)n2C)ccc1F (configuration not stated)	·	-29	·	·
Cc1cc(-c2cccc([N+](=O)[O-])c2)nc2ccccc12	i	17	50%	?
COc1cc(-c2nn3c(COc4ccccc4)nnc3s2)cc(OC)c1OC	·	41	-20%	?
CC(CNC(=O)c1ccc2nc(CCc3ccccc3)oc2c1)c1ccccc1 (configuration not stated)	·	27	·	·
COc1ccc(CNCCC(c2ccccc2)C2CCOC(C)(C)C2)cc1 (configuration not stated)	?	-29	?	?
SMILES	Pf growth 96h	HCMV inh	Pf growth 48h	HCV inh
CSCCC(NS(=O)(=O)c1ccc2c(c1)oc(=O)n2C)C(=O)NC1CCC(C)CC1 (configuration not stated)	-27%	7	13%	7%
COc1ccc(-n2ncc3c(N4CCN(c5cccc(C)c5)C(C)C4)ncnc32)cc1 (configuration not stated)	·	-66*	·	·
CCC(=O)N1CCc2cc(S(=O)(=O)Nc3ccc4c(c3)OCCO4)ccc21	?	-87*	-27%	2.8µM*
COC(=O)[C@]12CCCCC=C1N(Cc1ccco1)C(=O)[C@H](CC(=O)NCc1cccs1)C2	·	5	·	·
CCCn1c(SCC(=O)C(C)(C)C)nc2ccccc21	8%	-67*	-18%	1%
CCc1c(C)c(C#N)c2nc3ccccc3n2c1NCCN(C)C	-11%	-5	9.3µM*	?
Cc1ccc(CN2c3ccccc3-c3nc(SCC(=O)NCCc4ccccc4)ncc3S2(=O)=O)cc1	·	6	·	·
COc1ccc(NS(=O)(=O)c2cc(NC(=O)c3ccco3)ccc2N2CCCCC2)cc1	9.3µM*	-76*	?	?
Cc1ccc(C)n1-c1nnc(N2CCCC(C(=O)Nc3ccccc3Br)C2)s1 (configuration not stated)	·	19	·	·
COCCCNC(=O)C1CC(=O)N(C2CCCC2)C1 (configuration not stated)	10µM*	45	2%	4%
CC(NCc1ccc(OCc2ccc(Cl)cc2)cc1)C(O)c1ccccc1 (configuration not stated)	?	-28	?	10µM*
c1ccc2c(c1)OCC(c1csc3ncnc(N4CCCC4)c13)O2 (configuration not stated)	9.3µM*	-24	·	?
O=C1CC(c2ccccc2)CC(O)=C1C=NCc1ccccc1Cl (configuration not stated)	13%	-81*	7%	-24%
COc1ccc(N2CC(NC(=O)c3cc4ccccc4o3)CC2=O)cc1 (configuration not stated)	·	0	·	·
COc1ccc2c3c(n(C)c2c1)[C@@H](CO)N(S(=O)(=O)c1ccccc1)CC31CCN(C)CC1	·	81	·	·
COc1ccc(CCNC(=O)c2cc3c(=O)n4cccc(C)c4nc3n(CC3CCCO3)c2=N)cc1 (configuration not stated)	?	-31	1.5µM*	-5%
O=C(NCc1ccc(F)cc1)c1ccc2c(c1)N(Cc1c(F)cccc1Cl)C(=O)CS2	·	-2	·	·
C/C(=N\NC(=S)Nc1ccc(F)cc1)C1CC1	12µM*	13	?	6%
CCN(CC)CCN(Cc1cc2cc3c(cc2[nH]c1=O)OCCO3)C(=S)NCC(C)C	?	12	?	?
Cc1cccn2c(=O)c3cc(C(=O)NCC4CCCO4)c(=N)n(CCc4ccccc4)c3nc12 (configuration not stated)	?	-17	4.7µM*	-3%
CCN(CC)c1nc2nonc2nc1N(CC)CC	4.7µM*	-17	-22%	7%
Cc1cccc(NC(=O)CSc2nc(-c3ccco3)nc3cc(=O)[nH]n23)c1	-29%	-15	?	·
CCCN(CCC)C(=O)Cn1nnc2sc(-c3ccccc3)cc2c1=O	·	1	·	·
Cc1ccccc1CNCCCSc1nnnn1-c1ccccc1	·	-5	·	·
Cc1cccc(C)c1NC(=S)N/N=C/c1ccc(OCCC(C)C)cc1	3.3µM*	?	·	?
Cc1cccc(-n2ncc3c(N4CCCC4)ncnc32)c1	·	-2	i	?
Cc1ccccc1CNC(=O)c1sc2ncnc(N(C)C3CCCCC3)c2c1C	·	-24	·	·
